The values below come from PubChem BioAssay (NCI).

SMILES strings stand for the structures. About 79,000 compounds went through this panel and 15% of them were active in at least one assay; those are over-represented in the sample as a whole. Calls of active or inactive are those of the source. Cut-off read from the data, not from the text of the source: active = growth inhibition above about 70%; inactive = the rest.

The nature of this assay: NCI Yeast Anticancer Drug Screen. Data for the mec2-1 strain (AID 157). The note with it: S. cerevisiae mec2-1 strain, at 50.0 µM, hits give high values. The method in brief:
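Each compound was tested on mec2-1 yeast, a strain altered in DNA damage repair or cell cycle control. Growth inhibition is reported relative to vehicle.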
Consider `Cc1ccccc1N1C(=O)C(=O)c2cccc(C)c21`, for which the growth inhibition was 99.5% (active).
As for `Nc1n[nH]c(=O)c2cccnc12`, the figure is -7.95% (inactive); as for `CCCCNCCCNCCCNC(=O)c1csc(-c2csc(CCNC(=O)C(NC(=O)C(C)C(O)C(C)NC(=O)C(NC(=O)c3nc(C(CC(N)=O)NCC(N)C(N)=O)nc(N)c3C)C(OC3OC(CO)C(O)C(O)C3OC3OC(CO)C(O)C(OC(N)=O)C3O)c3cnc[nH]3)C(C)O)n2)n1` (stereo not given), 93.8% (active); as for `c1ccc(-c2ccc(-c3cnc(-c4ccc(-c5ccccc5)cc4)o3)cc2)cc1`, 53.4% (inactive).
Consider `CN(C)C=Nc1ccc2nonc2c1`, for which the growth inhibition is -3.55% (inactive).
In the case of `COC(=O)C(CCC(=O)Cc1ccccc1)N1C(=O)c2ccccc2C1=O` (stereo not given), the growth inhibition is 56.9% (inactive).
In the case of `O=S(=O)(Nc1ccccc1)c1ccccc1CC(O)(c1ccccc1)c1ccccc1` it was 93% (active); in that of `O=C1OC(=O)C2C=CC=CC12` (stereo not given), -8.45% (inactive); in that of `CCOC(=O)N/N=C/c1ccc([N+](=O)[O-])o1`, 81.8% (active).
As for `CN=C(N)N/N=C(\C)c1ccc2c(ccc3ccccc32)c1`, the figure is 91.2% (active).
As for `O=C(C(/C=N/C(=S)NCc1ccccc1)=C(/O)c1ccccc1)c1ccccc1`, the figure is 98% (active).
On to `Cc1nc(Nc2ccc(Cl)cc2)sc1C(=O)Nc1cccc2c(=O)[nH][nH]c(=O)c12`, for which the growth inhibition was 90.8% (active).
In the case of `Cc1c2ccccc2c(C)c2c1cc(F)c1ccccc12` it was 97.3% (active); in that of `CC1=C(C(=O)Nc2ccccc2)C(c2cc(Cl)cc(Cl)c2)C(C(=O)Nc2ccccc2)=C(C)N1`, 85.5% (active); in that of `O=[N+]([O-])/C(Br)=C\c1ccc([N+](=O)[O-])cc1`, 96.8% (active).
As for `CC1=CC(C)(C)Nc2cc(N)ccc21`, the figure is 20.6% (inactive); as for `Fc1ccc2nncc(SCc3ccccc3)c2c1`, 97.2% (active); as for `CN(C)c1ccc(-c2c(C#N)c(-c3ccccc3)n(NS(=O)(=O)c3ccccc3)c(=O)c2C#N)cc1`, 75.5% (active).
As for `Cc1cc(N2C(=O)CCSC2=S)ccc1Cl`, the figure is 88.8% (active); as for `C=C(c1ccccc1)[P+](c1ccccc1)(c1ccccc1)c1ccccc1`, 99.6% (active).
For `Cc1cc(Br)c2ccccc2c1N`, the growth inhibition was 54.2% (inactive).
As for `CC1C[N+](C)(C)C(C)C(=O)C1(c1ccccc1)c1ccccc1` (stereo not given), the figure is 10.9% (inactive); as for `CC(=O)N(C1=CC(=O)c2ccccc2C1=O)c1ccc(C)cc1`, 69.2% (inactive).
As for `CC(c1ccccc1)n1c2ccccc2c2c(N)ncnc21` (stereo not given), the figure is 86.8% (active); as for `CC(=O)O/N=C1/CCC2C3CC=C4CC(OC(C)=O)CCC4(C)C3CCC12C` (stereo not given), 71.5% (active); as for `c1cc(CCSSCCc2ccncc2)ccn1`, 50.9% (inactive).
Turning to `CC1=C(C(=O)Nc2cc(C)ccc2C)C(c2cccc([N+](=O)[O-])c2)C(C(=O)Nc2cc(C)ccc2C)=C(C)N1`, the growth inhibition was 34.5% (inactive).
For `ClC1=CC(Cl)=C2N=C(C(Cl)(Cl)Cl)N=C3N=C(C(Cl)(Cl)Cl)N=C1N32`, the growth inhibition is 99.5% (active).
In the case of `C[n+]1c(-c2ccc(/C=N/Nc3n[nH]c(=S)n3/N=C/c3ccc(-c4cn5ccsc5[n+]4C)cc3)cc2)cn2ccsc21` it was 94.2% (active).
On to `CC1(C)OC(=O)C(=NNc2ccccc2[N+](=O)[O-])C(=O)O1`, for which the growth inhibition is 5.75% (inactive).
As for `CC(CCCOC(c1ccccc1)(c1ccccc1)c1ccccc1)OC(=O)Nc1ccccc1` (stereo not given), the figure is 85.8% (active).
In the case of `CCN(CC)c1ccc2nc3ccc(N(CC)CC)cc3[n+](-c3ccccc3)c2c1` it was 93.7% (active); in that of `CC1OC(C)C(O)C2=C1C(=O)c1ccccc1C2=O` (stereo not given), 86.3% (active); in that of `CCCCCCCCCCCCS(=O)(=O)CC(Br)C(=O)c1ccco1` (stereo not given), 96.9% (active).
As for `NC(=O)NOCC1NC(=O)NC1=O` (stereo not given), the figure is -13.1% (inactive); as for `O=C(O)C1C(=O)OC2CCCCC21` (stereo not given), -6.45% (inactive); as for `C=CCNC(=S)N/N=C(\CCC)c1ccccn1`, 99.6% (active).
As to `Nc1ccc2c(c1)S(=O)(=O)c1cc(N)ccc1-2`, the growth inhibition was 18.8% (inactive).
In the case of `CN1C(=O)c2cccc3cc([N+](=O)[O-])cc(c23)C1=O` it was 29.1% (inactive); in that of `C/C(=N\NC(=S)NC12CC3CC(CC(C3)C1)C2)c1ccccn1`, 97.9% (active).
